“And” between values parts separate entries of the source, which are not always exact repeats. Identical values can stand only once. Inconclusive results are not listed. The source made the active and inactive calls. Unless noted, the call rests on the fitted dose curve; in most records, active means well fitted curve in the direction sought with a large enough effect in the repeat runs; inconclusive means weak or mixed curves; inactive means no such curve, though single readings can be large; an effect the other way counts as inactive or inconclusive.

The nature of assay [1]: qHTS assay for small molecules that induce genotoxicity in human embryonic kidney cells expressing luciferase-tagged ATAD5 (AID 651632). Further: nearly all actives have a fitted effect of over 15% in size. Put shortly:
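DMSO vehicle served as the control. HEK293T reporter cells, 16 hr at 37C, then 30 min Amplite at room temperature; ATAD5 induction is measured as luciferase activity.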

Assay [2] can be described thus: qHTS assay for small molecule agonists of the p53 signaling pathway - cell viability (AID 651633; calls by dose curve; further: nearly all actives have a fitted effect of over 30% in size; further: potency means the concentration at half of the fitted maximal effect). In outline:
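p53RE-bla cells, seeded at 4,000 per well and rested 5 h at 37 C/5% CO2, received compounds in DMSO for 16 h at 37 C. CellTiter-Glo was then added, and luminescence was read after 30 min at room temperature to gauge cytotoxicity.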

A short description of assay [3]: qHTS assay for small molecules that induce genotoxicity in human embryonic kidney cells expressing luciferase-tagged ATAD5 - cell viability (AID 651634; calls by dose curve; further: nearly all actives have a fitted effect of over 25% in size; further: potency means the concentration at half of the fitted maximal effect). In outline: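 Here HEK293T cells with the ATAD5 luciferase reporter are incubated with test compounds for 15.5 hr, and cytotoxicity is then gauged by measuring protease activity in live cells using fluorescence.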
(In general: In qHTS, concentration-response curves come from the screen itself.)

Assay [4] can be described thus: qHTS assay for small molecule disruptors of the mitochondrial membrane potential - cell viability (AID 720634; calls by dose curve;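 further: human HepG2 liver cancer cells; series mostly up to about 83 µM; nearly all actives have a fitted effect of over 20% in size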). Put shortly:
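Viability of HepG2 cells is scored from ATP content by luminescence; cells are exposed to compound for 1 hr at 37 C and 5% CO2, then dosed with m-MPI dye before the CellTiter-Glo reagent.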

A short description of assay [5]: qHTS assay for small molecule disruptors of the mitochondrial membrane potential (AID 720635). Further: potency means the concentration at half of the fitted maximal effect. In outline:
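HepG2 cells (2,000/well) attached overnight at 37C, then took compound for 1 hr at 37C, 5% CO2. Mito-MPS dye was added for 30 min; fluorescence was read at 490/535 nm (monomers) and 540/590 nm (aggregates).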

Assay [6] in a line: qHTS assay to test for compound auto fluorescence at 590 nm (red) in HepG2 cells (AID 720674). In outline: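 Intrinsic compound fluorescence in the red window (Ex/Em 540/590 nm) is measured in attached HepG2 cells exposed for 1 hr, DMSO vehicle as baseline, benchmarked to Rose Bengal sodium.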
Assay [7] in a line: qHTS assay to test for compound auto fluorescence at 535 nm (green) in HepG2 cells (AID 720675).
Assay [8] can be described thus: qHTS assay to test for compound auto fluorescence at 460 nm (blue) in HEK293 cells (AID 720678). Put shortly: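 HEK293 cells (2,000 per well, medium with 10% dialyzed FBS) attached for 4-5 hr at 37C, then received compound and stood overnight at 37C, 5% CO2. Blue fluorescence was read at Ex/Em 405/460 nm and expressed relative to triamterene.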
Assay [9] can be described thus: qHTS assay to test for compound auto fluorescence at 590 nm (red) in HEK293 cells (AID 720679). Put shortly:
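HEK293 cells (2,000/well, medium with 10% dialyzed FBS) attached for 4-5 hr at 37C, received 23 nL compound and were incubated overnight at 37C, 5% CO2. Red fluorescence was then read at 540/590nm Ex/Em, referenced to Rose Bengal sodium.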

For the molecule `CC(=O)Nc1c(I)c(C(=O)N[C@H]2C(O)O[C@H](CO)[C@@H](O)[C@@H]2O)c(I)c(N(C)C(C)=O)c1I` (stereo partly specified), the Potency result in [1], in [2], in [3], in assay [4], in [5] and in assay [6] was “inactive” in each case. Also, the Potency entry in assay [7], in [8] and in assay [9] was “inactive” each time.

Consider `CCC(C)[C@H]1O[C@]2(C=C[C@@H]1C)C[C@@H]1C[C@@H](C/C=C(\C)[C@@H](O[C@H]3C[C@H](OC)[C@@H](O[C@H]4C[C@H](OC)[C@H](NC(C)=O)[C@H](C)O4)[C@H](C)O3)[C@@H](C)/C=C/C=C3\CO[C@@H]4[C@H](O)C(C)=C[C@@H](C(=O)O1)[C@]34O)O2` (stereo partly specified), for which the Potency entry in assay [1], in assay [4], in [6], in assay [7], in assay [8] and in assay [9] was “inactive” throughout. The Potency is 2.98 µM (active) and 11.9 µM (active) in [2]; 6.68 µM (active) and 10.6 µM (active) in assay [3]; 3.76 µM (active) and 11.9 µM (active) in assay [5].

Take `CC(=O)Nc1ccc(OC(=O)c2ccccc2O)cc1`: the Potency entry in [1], in assay [2], in assay [3], in assay [4], in assay [6] and in assay [7] was “inactive” in each case. Also, the Potency result in assay [8] and in assay [9] was “inactive” each time. The Potency in assay [5] was 26.6 µM (active).

On to `O=[n+]1ccn([O-])c2ccccc21`, for which the Potency result in assay [1], in assay [2], in [3], in [4], in assay [5] and in assay [6] was “inactive” in each case. For the same molecule, the Potency entry in [7], in [8] and in assay [9] was “inactive” throughout.

Regarding `O=C(O)[C@@H](O)[C@H](O)[C@H](O)[C@@H](O)C(=O)O` (tested in a mixture with another compound), the Potency entry in assay [1], in assay [2], in assay [3], in assay [4], in assay [5] and in [6] was “inactive” in each case. Also, the Potency result in [7], in assay [8] and in assay [9] was “inactive” throughout.

On to `C=CCCCCCCCCC(=O)OC`, for which the Potency result in [1], in assay [2], in assay [3], in [4], in assay [5] and in assay [6] was “inactive” throughout. Also, the Potency entry in [7], in assay [8] and in [9] was “inactive” in each case.

Turning to `O=C(OCc1ccccc1)c1cccnc1`, the Potency entry in [1], in assay [2], in [3], in assay [4], in assay [6] and in assay [7] was “inactive” each time. In addition, the Potency result in assay [8] and in assay [9] was “inactive” in each case. The Potency in [5] was 23.7 µM (active).

`O=P(O)(O)OC[C@H](O)CO`: the Potency entry in [1], in assay [2], in assay [3], in assay [4], in assay [5] and in assay [6] was “inactive” throughout. Also, the Potency entry in assay [7], in assay [8] and in assay [9] was “inactive” throughout.

As to `CC(=O)N[C@@H](C=O)[C@@H](O)[C@H](O)[C@H](O)CO`, the Potency result in [1], in [2], in assay [3], in assay [4], in assay [5] and in assay [6] was “inactive” throughout. The Potency entry in assay [7], in [8] and in assay [9] was “inactive” throughout.

`CO/N=C(\C(=O)N[C@@H]1C(=O)N2C(C(=O)O)=CCS[C@H]12)c1csc(N)n1`: the Potency result in assay [1], in [2], in [3], in [4], in assay [5] and in assay [6] was “inactive” throughout. In addition, the Potency result in assay [7], in assay [8] and in [9] was “inactive” each time.

`CC(Oc1ccccc1)C(=O)N[C@@H]1C(=O)N2[C@@H]1SC(C)(C)[C@@H]2C(=O)O` (stereo partly specified): the Potency entry in assay [1], in [2], in [3], in [4], in [5] and in [6] was “inactive” throughout. Further, the Potency entry in assay [7], in assay [8] and in assay [9] was “inactive” each time.

Regarding `CCCCc1cc2c(=O)c(C(=O)OC)c[nH]c2cc1OCc1ccccc1`, the Potency result in [1], in assay [2], in assay [3], in assay [4], in assay [5] and in assay [6] was “inactive” throughout. The Potency result in [7], in assay [8] and in assay [9] was “inactive” throughout.

In the case of `CC(C)(CO)[C@@H](O)C(=O)NCCC(=O)NCCSSCCNC(=O)CCNC(=O)[C@H](O)C(C)(C)CO`, the Potency result in assay [1], in assay [2], in assay [3], in assay [4], in assay [5] and in [6] was “inactive” in each case. In addition, the Potency result in assay [7], in [8] and in assay [9] was “inactive” each time.

As to `NCCCC[C@H](NC(=O)[C@@H]1CCCN1C(=O)[C@@H]1CSSC[C@H](N)C(=O)N[C@@H](Cc2ccccc2)C(=O)N[C@@H](Cc2ccccc2)C(=O)N[C@@H](CCC(N)=O)C(=O)N[C@@H](CC(N)=O)C(=O)N1)C(=O)NCC(N)=O`, the Potency result in assay [1], in assay [2], in assay [3], in [4], in [5] and in assay [6] was “inactive” each time. Also, the Potency result in assay [7], in [8] and in [9] was “inactive” each time.

For the molecule `CCC(=O)OCC(=O)[C@@]1(OC(=O)CC)[C@H](C)C[C@H]2[C@@H]3CCC4=CC(=O)C=C[C@]4(C)[C@@]3(F)[C@@H](O)C[C@@]21C`, the Potency entry in assay [1], in assay [2], in [3], in assay [4], in assay [6] and in [7] was “inactive” each time. Besides, the Potency entry in [8] and in assay [9] was “inactive” throughout. The Potency in assay [5] was 29.8 µM (active).

For the molecule `CCCCCCCCCCCCCCCCCCCCCCO`, the Potency result in assay [1], in assay [2], in [3], in [4], in [5] and in assay [6] was “inactive” each time. Further, the Potency result in assay [7], in [8] and in assay [9] was “inactive” each time.

With `CN(CCO)CC(O)Cn1cnc2c1c(=O)n(C)c(=O)n2C` (stereo unspecified) (tested in a mixture with another compound), the Potency result in assay [1], in assay [2], in assay [3], in [4], in assay [5] and in assay [6] was “inactive” throughout. Besides, the Potency entry in assay [7], in [8] and in [9] was “inactive” throughout.

As for `C[C@H](CSC(=O)c1ccccc1)C(=O)N1C[C@@H](Sc2ccccc2)C[C@H]1C(=O)O`, the Potency result in assay [1], in assay [2], in assay [3], in assay [4], in assay [5] and in assay [6] was “inactive” in each case. Besides, the Potency result in [7], in assay [8] and in [9] was “inactive” each time.

`CC[C@H](C)[C@H]1O[C@]2(CC[C@@H]1C)C[C@@H]1C[C@@H](C/C=C(\C)[C@@H](O[C@H]3C[C@H](OC)[C@@H](O[C@H]4C[C@H](OC)[C@@H](O)[C@H](C)O4)[C@H](C)O3)[C@@H](C)/C=C/C=C3\CO[C@@H]4[C@H](O)C(C)=C[C@@H](C(=O)O1)[C@]34O)O2`: the Potency result in assay [1], in assay [4], in assay [6], in assay [7], in assay [8] and in [9] was “inactive” throughout. In addition, the Potency in [2] is 4.22 µM (active); in [3], 2.98 µM (active); in [5], 7.5 µM (active).

For the origin of these results see PubChem BioAssay (Tox21).
